Screens from PubChem.
A-T KAP1 phos: potential ataxia-telangiectasia treatments restoring KAP-1 phosphorylation; F2112 A-T fibroblasts, KAP-1 phosphorylation AlphaLISA; neocarzinostatin DNA damage 30 min before lysis; Potency, µM (series often up to 57.5 µM), without a hit: at the highest dose activation, actives largely listed as activators; hit rate 0.19% among 320,000; AID 485349; note: potency is the fitted concentration of half-maximal effect; % of control where 0% means no effect; nearly all actives have a fitted effect of over 45% in size
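hTERT-immortalized A-T patient fibroblasts (F2112), 500 cells/well in OPTI-MEM, 1% FBS, got compounds for 60 min, then NCS for 30 min at 37C. Lysates were then assayed for phospho-KAP-1 by AlphaLISA (anti-pKAP1 donor, anti-KAP1 acceptor beads), 6 hr at 25C.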
A549 viability: kills or reduces viability of A549 cells in Nrf2 counter-screen | Potency, µM (series often up to 46 µM), for inactives: top-dose activity change, negative = cytotoxicity, hits mostly inhibitors | A549 ARE-Fluc cells, CellTiter-Fluor viability, 18-24 h | AID 504648 | hit rate 0.16% among 390,000; note: potency is the fitted concentration of half-maximal effect; % is set by controls: 0 for no effect and ±100 for the full control effect
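A549 ARE_Fluc cells in 5% FBS OPTI-MEM were exposed to compounds in concentration-response for 18-24 h at 37 deg C. Viability was read by CellTiter-Fluor fluorescence (Ex 405/Em 525) after 30 min, before the luciferase read.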
CCT modulator: cytosolic chaperonin activity modulation; purified chaperonin ATPase assay, HTRF ADP detection, 30 min; activity change, % (no concentration beside the values), hits read low; hit rate 0.3% among 360,000; in the data active = activity change below about -30%; note: % is set by controls: 0 for no effect and ±100 for the full control effect
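Nucleotide hydrolysis assay: TRiC at 20–40 nM final (set by batch activity) with 10 uM ATP, 30 min at 37 °C, in presence of 76 uM compound. Detection by competitive ADP HTRF, 30 min ambient.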
Nrf2 ARE act: activators of Nrf2 (ARE) signaling. AREc32 ARE-luciferase reporter (MCF7-derived line), luminescence, 24 h. Potency, µM (doses to about 46.1 µM), for inactives: at the top dose activation, most hits filed as activators. hit rate 0.31% among 410,000. AID 624171; note: potency is the fitted concentration of half-maximal effect; % of control where 0% means no effect; nearly all actives have a fitted effect of over 65% in size
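Quantitative high-throughput format: AREc32 reporter cells, 1000 per well, received compound by pin transfer and were incubated 24 hr at 37 deg C, 5% CO2, before Steady-Glo luminescence detection.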
TCR act: activators of T cell receptors | primary human leukocytes, anti-CD3, IL-2 HTRF, 48 h | Potency, µM (series often up to 9.22 µM), without a hit: at the top dose activation of IL-2 secretion, usual class: activators | 330,000 tested, under 10 active | AID 504894; note: % of control where 0% means no effect
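Activity was scored as IL-2 release from primary human leukocytes given only a TCR signal (a-CD3 beads) plus compound for 48 hr. Detection used a two-antibody HTRF format read at 665nm.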
Nrf2 inh: blocks Nrf2 signaling | Potency, µM (series often up to 46 µM), without a hit: at the top dose activity change, negative = inhibition, usual class: inhibitors | hit rate 2.1% among 360,000 | A549 ARE-Fluc reporter, luciferase luminescence, 18-24 h; note: potency is the fitted concentration of half-maximal effect; % is set by controls: 0 for no effect and ±100 for the full control effect; nearly all actives have a fitted effect of over 60% in size
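Two sequential reads on A549 ARE_Fluc cells exposed to compound for 18-24 h: a CellTiter-Fluor fluorescence read for viability, then a luciferase luminescence read for Nrf2/ARE activity.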
Numbers without * were called inactive; ? = inconclusive; nt = no result given; [ ] = dose if it differs, or a comment. This is a sample that favours compounds with a hit; in the whole collection about 2.6% have one here. Unless noted, calls come from the whole dose curve; as a rule, active = well fitted curve in the direction sought with a large enough effect; inconclusive = small, poorly fitted or top-dose-only effect, or another doubt; inactive = no such curve, though single readings can be large; an effect the other way counts as inactive or inconclusive.

SMILES	A-T KAP1 phos	A549 viability	CCT modulator	Nrf2 ARE act	TCR act	Nrf2 inh
O=C(Cn1c(=O)nc(-c2ccccc2)c2ccccc21)Nc1cccc(C(F)(F)F)c1	nt	3.8%	nt	1.7%	nt	nt
Cc1ccc(S(=O)(=O)N2CCOCC2)cc1C(=O)Nc1cccc(C(=O)NC2CC2)c1	-0.8%	0.9%	-2.7	-0.1%	-2.9%	-2.6%
O=C(NCCCCc1ccccc1)c1nn(-c2ccccc2)nc1CO	nt	-7.0%	nt	-0.9%	nt	23.1µM*
CCCCOc1ccc(CSc2nnc(C)n2N)cc1[N+](=O)[O-]	0.7%	3.8%	2.5	0.2%	5.4%	6.2%
CCC(=O)OCC(=O)[C@@]1(OC(=O)CC)[C@@H](C)C[C@H]2[C@@H]3CCC4=CC(=O)C=C[C@]4(C)[C@@]3(Cl)[C@@H](O)C[C@@]21C	-0.9%	-5.2%	-1.4	5.9%	-13.4%	0.0058µM*
CCN(Cc1ccccc1)C(=O)CN1C(=O)NC(CC)(c2ccc(F)cc2)C1=O (stereo not given)	6.6%	6.6%	-0.4	0.7%	1.8%	-2.3%
Cc1cccc(Nc2nc(N)c([N+](=O)[O-])c(N3CC(C)OC(C)C3)n2)c1 (stereo not given)	-40.0%	?	1.0	-0.1%	4.3%	18.4µM*
COc1ccccc1N1CCN(c2cc(C)nc3nncn23)CC1	nt	-1.0%	nt	4.0%	nt	0.0%
CC(=O)c1c(C)[nH]c(C(=O)CSc2nnc(C3CCCCC3)n2N)c1C	0.6%	-9.4%	-0.2	0.0%	2.2%	20.6µM*
CN(Cc1ccccc1)c1ncnc2c1nc1n2CCCC1	nt	2.3%	nt	-0.2%	nt	-27.9%
Cc1nc(NC(=O)c2cccs2)ccc1Br	4.0%	2.6%	-2.5	15.8µM*	5.3%	?
CCOC(=O)c1c(NC(=O)COc2ccc(OC)cc2)sc(C(=O)N(CC)CC)c1C	nt	-21.9%	nt	-1.1%	nt	23.1µM*
COc1cc(-c2nc3c4ccccc4nc(=S)n3[nH]2)cc(OC)c1OC	-0.4%	-0.3%	-36.6*	-0.3%	-1.8%	?
CCN(CC)c1ccc2cc(C(C)=O)c(=O)oc2c1	?	?	2.3	0.5%	2.1%	?
COc1ccc(Cl)cc1NC(=O)Cn1cc2c(n1)CCC(C)C2 (stereo not given)	nt	6.4%	nt	0.9%	nt	4.9%
Oc1ccc(NCc2ccc(OCc3ccccc3)cc2)cc1	39.8µM*	-4.8%	-3.3	?	3.2%	-13.0%
CCN(CC)CCCNC(=O)c1ccc(Cn2c(SCc3ccccc3)nc3cccnc32)cc1	nt	-12.7%	nt	4.6%	nt	?
O=[N+]([O-])c1ccc(O)c2ncccc12	-7.3%	13µM*	-3.5	-2.1%	9.0%	3.66µM*
Cc1nn(-c2ccccc2)c(C)c1C(=O)OCC(=O)c1c(N)n(CC(C)C)c(=O)n(C)c1=O	3.0%	?	-1.6	-0.7%	3.0%	5.8µM*
CCN(CC)CCNC(=O)c1cc2c(-c3ccc(Cl)cc3)nn(C)c2s1	1.8%	-20.8%	-3.3	-5.5%	-6.5%	19.5%
Cc1cc2nnc(SCC(=O)Nc3cc(S(=O)(=O)N4CCOCC4)ccc3Cl)n2c2ccccc12	2.2%	21.7%	-53.3*	-0.2%	10.0%[46.1 µM]	?
Cc1cccc(OCC(=O)NNc2c3ccccc3nc3ccccc23)c1	-8.7%	?	0.1	2.7%	-4.4%	?
Cc1cc2c3c([nH]c2cc1S(=O)(=O)N1CCC2(CC1)OCCO2)CC(C)(C)CC3=O	12.0%	15.9%	-2.3	3.4%	3.0%	23.1µM*
N/C(=N\OC(=O)c1ccccc1F)c1cccc([N+](=O)[O-])c1	-3.3%	-0.4%	1.3	?	-3.7%	?
N#C/C(C(N)=O)=c1/ccc2c(c1)N1C3=C(CCCC3)CC3CCCCC31N=2 (stereo not given)	-4.5%	-3.2%	-37.3*	-0.4%	5.9%	-13.4%
Cc1cccnc1CCNC(=O)CC1C(=O)NCCN1CC1CCCCC1 (stereo not given)	3.6%[11.5 µM]	1.9%	2.5	1.3%	3.3%	23.1µM*
